Source: PubChem BioAssay (National Center for Advancing Translational Sciences (NCATS))
Compounds with a hit are over-represented: about 2.4% of the library has one in this group of screens.
FEN1 inhibitor – blocks human flap endonuclease 1. P39748. Recombinant FEN1 flap cleavage, fluorescence, 15 min. Potency, µM (doses to about 114 µM), without a hit: top-dose activity change, negative = inhibition, usual class: inhibitors. 0.35% of 390,000 active. AID 588795; also: % is scaled to controls: 0 for no effect and ±100 for the full control effect; nearly all actives have a fitted effect of over 65% in size
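FEN1 at 10 nM, compound pretreatment for 15 min (room temperature), 50 nM final substrate to initiate; endpoint reads at 0 and 15 min; DMSO-only plates used as vehicle background.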
Pol iota inh – DNA polymerase iota (human) inhibition. Q9UNA4. Pol iota fluorescent replication assay, 10 min. Potency, µM (highest dose often 115 µM), without a hit: at the top dose activity, negative = inhibition, hits mostly inhibitors. 1% of 390,000 active
Target sequence (Q9UNA4 whole entry, looked up): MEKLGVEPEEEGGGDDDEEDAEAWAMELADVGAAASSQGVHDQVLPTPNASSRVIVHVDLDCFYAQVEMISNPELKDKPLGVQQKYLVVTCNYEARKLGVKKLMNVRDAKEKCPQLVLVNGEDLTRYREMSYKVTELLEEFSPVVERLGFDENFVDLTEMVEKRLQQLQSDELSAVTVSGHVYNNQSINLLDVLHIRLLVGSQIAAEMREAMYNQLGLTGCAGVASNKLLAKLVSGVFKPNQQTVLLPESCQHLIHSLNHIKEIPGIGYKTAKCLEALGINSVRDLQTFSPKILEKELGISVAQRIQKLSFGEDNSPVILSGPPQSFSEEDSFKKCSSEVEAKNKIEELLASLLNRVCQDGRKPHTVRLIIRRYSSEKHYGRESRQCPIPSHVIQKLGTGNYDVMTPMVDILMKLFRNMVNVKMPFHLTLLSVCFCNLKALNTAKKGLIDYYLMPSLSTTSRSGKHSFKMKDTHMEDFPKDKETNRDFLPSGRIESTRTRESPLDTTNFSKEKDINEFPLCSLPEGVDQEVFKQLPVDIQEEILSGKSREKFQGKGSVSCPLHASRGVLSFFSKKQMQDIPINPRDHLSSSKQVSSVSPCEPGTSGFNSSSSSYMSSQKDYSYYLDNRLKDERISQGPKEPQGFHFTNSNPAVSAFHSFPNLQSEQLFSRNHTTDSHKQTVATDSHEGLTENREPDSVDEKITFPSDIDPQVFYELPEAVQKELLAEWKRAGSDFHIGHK
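Fluorescent replication assay read twice, at 0 min and 10 min after adding 50 nM (final) substrate. Enzyme (10 nM) and compounds were first incubated 15 min at room temperature; enzyme-free buffer wells were negative controls.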
Pol eta inh – DNA polymerase eta (human) inhibition; Q9Y253; recombinant Pol eta, fluorescent DNA replication assay; Potency, µM (series often up to 114 µM), for inactives: top-dose activity change, negative = inhibition, usual class: inhibitors; 1.2% of 390,000 active; also: % is scaled to controls: 0 for no effect and ±100 for the full control effect
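Pol eta (10 nM) was preincubated with compounds for 15 min at room temperature, after which fluorescent replication substrate (50 nM final) was added to start the reaction. Fluorescence was read kinetically at 0 and 10 min.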
POLK inh – inhibitors of human DNA polymerase kappa. Q9UBT6. purified Pol kappa, fluorescent DNA synthesis assay, 10 min. Potency, µM (doses to about 107 µM), without a hit: at the highest dose activity, negative = inhibition, most hits filed as inhibitors. 0.53% of 400,000 active. AID 588579; also: % is scaled to controls: 0 for no effect and ±100 for the full control effect
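Kinetic fluorescence screen: compound preincubated 15 min RT with 10 nM enzyme; 50 nM substrate (final) initiates; reads at 0/10 min.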
Pol beta inh – DNA polymerase beta (human) inhibition; 1.3% of 340,000 active; AID 485314; P06746; Potency, µM (top dose mostly 114 µM), without a hit: at the highest dose activity change, negative = inhibition, actives largely listed as inhibitors; Pol beta primer extension/strand displacement, fluorescence kinetic; also: % is scaled to controls: 0 for no effect and ±100 for the full control effect
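10 nM enzyme + cpd, 15 min RT; start with substrate 50 nM final; read 0 min and after 10 min RT. Corrected, normalized data; 4-parameter Hill curve fit.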
WRN helicase inh – WRN helicase (human) inhibition. Q14191. WRN helicase unwinding, fluorescent forked duplex, kinetic. Potency, µM (titrated, usually from 114 µM), without a hit: at the highest dose activity change, negative = inhibition, usual class: inhibitors. 0.46% of 360,000 active. AID 651768; also: % is scaled to controls: 0 for no effect and ±100 for the full control effect; nearly all actives have a fitted effect of over 55% in size
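Kinetic red-fluorescence monitoring (525/598 nm) tracks WRN helicase activity after 100 nM fluorophore-quencher forked duplex and 2 mM ATP are added to 20 nM enzyme pretreated 15 min at room temperature with compound.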
* hit, by the source's call; ? = inconclusive; nt = no result given; [ ] = remark or other dose. Calls follow the shape of the dose curve; as a rule, active = well fitted curve in the direction sought with a large enough effect; inconclusive = small, poorly fitted or top-dose-only effect, or another doubt; inactive = no such curve, though single readings can be large; an effect the other way counts as inactive or inconclusive. Potency is read from the fitted curve at half-maximal effect.

SMILES	FEN1 inhibitor	Pol iota inh	Pol eta inh	POLK inh	Pol beta inh	WRN helicase inh
O=S1(=O)CCO[C@H]2CCCC[C@@H]2N1Cc1ccc(Cl)cc1	-15%	24%	nt	-16%	nt	nt
Cc1ccccc1NC(=O)/C(C#N)=C\c1cccnc1	-12%	18%	6%	0%	0%	1%
COc1ccc(NC(=O)Nc2ccc([N+](=O)[O-])cc2)cn1	-18%	?	?	-40%	28µM*	?
CCc1ccc(-n2c(=O)c3c4c(sc3n(Cc3cc(=O)n5c(C)cccc5n3)c2=O)CCC4)cc1	-13%	2%	-12%	-3%	7%	nt
COc1cc(OC)c(NC(=O)CCn2cccn2)cc1Cl	-1%	-5%	-8%	-17%	3%	nt
CCN(CC)c1ccc(/C=C2\C(=O)N(c3nnc(C)c(=O)[nH]3)N=C2C)cc1	-10%	3.2µM*	?	-4%	39%	-12%[11.6 µM]
COc1ccc(/C=N/NC(=O)c2ccco2)cc1COc1ccc(F)cc1	-31%	79µM*	7%	-22%	?	-34%
Cc1nn(CC(=O)N(C)Cc2ccc(F)cc2)c(C)c1[N+](=O)[O-]	-4%	11%	-7%	0%	0.18µM*	4%
Cc1ccccc1-c1cc2nccc(-c3cc(Cl)ccc3O)n2n1	-9%	6%	-12%	-5%	7%	nt
CCOc1ccc(NC(=O)CN(C)C(=O)Cc2c(C)nc3ccccc3c2C)cc1OCC	-1%	-18%	?	-18%	22µM*	-28%
CC(C)N1CCc2c(sc(NC(=O)c3nc4ccccc4s3)c2C(N)=O)C1	-12%	251%	-7%	-8%	1%	10%
COc1cc(Nc2ncc3c(n2)CCN(Cc2ccc(OC(C)C)c(OC)c2)C3)cc(OC)c1	-5%	-6%	nt	-6%[60.1 µM]	11%	nt
COc1cccc(-c2nc(CS(=O)CC(=O)N3CCN(c4cccc(C(F)(F)F)c4)CC3)c(C)o2)c1 (configuration not stated)	1%	-8%	-16%	-4%[60.1 µM]	?	nt
C=CC(C)(C)c1c(O)c(CC=C(C)C)c(O)c2c(=O)c3ccc(O)c(O)c3oc12	-26%	-14%	-5%	-17%	nt	-12%
COc1cc(OC)c(NC(=O)N2CCc3cc(OC)c(OC)cc3C2CC(=O)O)cc1Cl (configuration not stated)	12%	-10%	16%	-6%[60.1 µM]	4%	nt
Cc1ccc(S(=O)(=O)N2CCN(C(=O)/C=C/c3ccco3)CC2)cc1	6%	47%	79µM*	-30%	20µM*	-32%
O=C(Nc1ccc2c(c1)OCO2)C1COc2ccccc2O1 (configuration not stated)	-12%	36%	-5%	-9%	13%	1%
Cc1cccc(-c2cc3nc(C)cc(NCCCN(C)C)n3n2)c1	-22%	6%	-15%	?	?	-6%
Cc1cc(C)c([N+](=O)[O-])cc1-c1ccc(/C=N/c2c(-c3ccco3)nc3ccccn23)o1	?	?	-5%	?	50µM*	?
COc1ccc(NC(=O)c2cc(S(=O)(=O)N3CCCCCC3)cn2C)cc1Cl	7%	5%	-17%	-12%[60.1 µM]	0%	nt
CCOc1ccccc1NC(=O)CN(CCc1ccccc1)S(=O)(=O)c1ccc(C)cc1	0%	-5%	-13%	-17%	-6%	nt
O=C(COC(=O)c1cc(-c2ccc(Cl)s2)nc2ccccc12)NCc1ccco1	3%	?	20µM*	-10%	1%	35µM*
CCc1ccc(-n2c(C)nc3cc(C(=O)NCCc4ccccc4)ccc32)cc1	-1%	-29%	-23%	-2%[60.1 µM]	-18%	nt
CCOc1ccc(C2CC(=O)NC(NC(=O)c3ccc(C)cc3)=N2)cc1 (configuration not stated)	-5%	21%	-13%	-6%	3%	nt
Cc1c(C)c(C)c(/C=C/c2ccnc3ccccc23)c(C)c1C	-15%	106%	nt	-13%	nt	nt
SMILES	FEN1 inhibitor	Pol iota inh	Pol eta inh	POLK inh	Pol beta inh	WRN helicase inh
Cc1nnc(N/N=C/c2ccccc2O)n1N	1%	14µM*	-11%	-19%	0%	-6%
CS(=O)(=O)c1cccc(C(=O)Nc2ccc(-c3nc4ccccc4[nH]3)cc2)c1	8%	?	-11%	-12%	9%	-3%
Cc1ccc(/C=C2/CNC/C(=C\c3ccc(C)cc3)C2=O)cc1	nt	nt	nt	5%[60.1 µM]	nt	nt
CCOc1ccc(NC(=O)CSc2nnc3c(n2)[nH]c2ccc(S(=O)(=O)N4CCCCC4)cc23)cc1	2%	-15%	nt	-37%	nt	nt
CCOc1ccc(-n2c(-c3ccc(Br)cc3)cc3c2CC(C)(C)CC3=O)cc1	12%	18%	-18%	-8%	24%	nt
COC(=O)/C(=C/Nc1ccc(O)cc1)[N+](=O)[O-]	-23%	7.1µM*	-10%	-7%	16%	-6%
CCC[N+](C)(C)c1ccc(/C=C/c2ccnc3ccccc23)cc1	32µM*	?	nt	?	nt	nt
COc1c(N2CCN[C@H](C)C2)c(F)cc2c(=O)c(C(=O)O)cn(C3CC3)c12	-27%	-21%	-3%	-6%	?	0%
Cc1sc2ncnc(NCc3ccco3)c2c1C	-6%	?	?	-28%	45µM*	-25%[57.1 µM]
Cn1nnnc1Sc1ncnc2scc(-c3ccccc3)c12	3%	?	?	-12%	28µM*	-17%
O=C(O)COc1ccc(/C=C/C(=O)c2ccc(C3CCCCC3)cc2)cc1	0%	?	40µM*	-6%	?	?
CCOC(=O)/C(C#N)=C/c1cccn1-c1ccc(Cl)cc1	8%	84%	-20%	2%	-7%	-3%
CS(=O)(=O)c1cc([N+](=O)[O-])c(Sc2nc3ccccc3[nH]2)c([N+](=O)[O-])c1	-16%	?	-4%	-5%	-2%	56µM*
CCCc1ccc(C(=O)NNC(=O)c2ccc(Cl)cc2)cc1	3%	?	?	-28%	32µM*	-23%
Oc1ccc(N=Cc2ccc(O)c(O)c2)cc1	?	13µM*	3.2µM*	45µM*	?	32µM*
C/C(=N\Nc1nc(-c2ccc(C)cc2C)cs1)c1cc2ccccc2oc1=O	-9%	1%	-9%	-7%	22µM*	-14%
Cc1cc(C)c2c(NC(=O)c3ccccc3Cl)c(C(=O)NCc3ccc(Cl)cc3)sc2n1	-19%	-20%	nt	-16%	22µM*	nt
CC(NC(=O)COC(=O)c1cc([N+](=O)[O-])ccc1N1CCOCC1)c1ccccc1 (configuration not stated)	-6%	22%	-21%	-5%	-1%	-15%
